# From PubChem BioAssay
# PLCb3 inh: blocks human PLC-beta3 enzyme activity; Q01970; Purified PLC-beta3, fluorogenic substrate, fluorescence; inhibition, % at 12.2 µM; 370,000 compounds, 0.18% hits; AID 720704;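 further: 0% = median of compound wells on plate and 100% = full blocker control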
# Target sequence (Q01970 whole entry, looked up): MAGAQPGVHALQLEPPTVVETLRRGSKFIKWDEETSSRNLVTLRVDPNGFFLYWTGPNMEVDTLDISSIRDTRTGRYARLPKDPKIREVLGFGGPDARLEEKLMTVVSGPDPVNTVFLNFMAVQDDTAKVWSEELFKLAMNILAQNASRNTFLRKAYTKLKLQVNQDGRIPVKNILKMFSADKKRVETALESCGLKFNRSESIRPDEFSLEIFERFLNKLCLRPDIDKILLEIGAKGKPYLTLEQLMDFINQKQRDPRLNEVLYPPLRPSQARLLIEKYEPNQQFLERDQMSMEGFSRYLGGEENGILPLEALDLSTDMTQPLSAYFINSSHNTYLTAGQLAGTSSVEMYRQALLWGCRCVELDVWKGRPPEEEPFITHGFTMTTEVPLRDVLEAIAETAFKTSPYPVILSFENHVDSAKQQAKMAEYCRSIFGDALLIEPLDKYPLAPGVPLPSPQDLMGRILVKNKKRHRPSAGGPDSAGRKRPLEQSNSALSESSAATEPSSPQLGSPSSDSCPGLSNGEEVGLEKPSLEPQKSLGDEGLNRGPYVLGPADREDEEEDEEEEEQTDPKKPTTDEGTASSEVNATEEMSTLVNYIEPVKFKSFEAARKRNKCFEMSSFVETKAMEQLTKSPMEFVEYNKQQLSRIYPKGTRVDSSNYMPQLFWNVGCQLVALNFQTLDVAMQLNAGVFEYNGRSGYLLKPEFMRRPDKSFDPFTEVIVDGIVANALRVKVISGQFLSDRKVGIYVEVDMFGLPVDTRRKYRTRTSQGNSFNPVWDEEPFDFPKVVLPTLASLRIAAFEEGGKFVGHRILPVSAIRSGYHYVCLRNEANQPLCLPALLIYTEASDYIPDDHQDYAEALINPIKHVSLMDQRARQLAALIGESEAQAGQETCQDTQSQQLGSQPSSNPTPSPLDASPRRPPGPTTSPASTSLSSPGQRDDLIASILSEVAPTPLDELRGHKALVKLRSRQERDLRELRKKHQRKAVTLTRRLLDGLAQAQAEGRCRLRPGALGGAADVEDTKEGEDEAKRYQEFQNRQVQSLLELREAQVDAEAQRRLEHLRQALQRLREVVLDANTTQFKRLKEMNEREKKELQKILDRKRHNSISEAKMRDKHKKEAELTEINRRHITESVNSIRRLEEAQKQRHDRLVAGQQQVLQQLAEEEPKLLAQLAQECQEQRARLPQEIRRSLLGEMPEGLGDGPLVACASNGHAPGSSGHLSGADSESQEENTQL
# ADAM10 inh: inhibitors of human ADAM10 | O14672 | AID 720582 | 370,000 compounds, 0.62% hits | inhibition, % at 7 µM | recombinant ADAM10, EDANS/DABCYL FRET peptide cleavage, 3 h;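 active means inhibition above a per-campaign cutoff equal to the mean of compounds falling between control-based bounds plus 3 SD, cut at about 20% in these data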;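 further: 0% = DMSO wells while the 100% control is not disclosed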
# ADAM17 inh: inhibitors of human ADAM17; 370,000 compounds, 0.83% hits; P78536; recombinant ADAM17, EDANS/DABCYL FRET peptide cleavage; inhibition, % at 6.95 µM;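 active means inhibition above the mean of compounds lying between control limits plus 3 SD, set per campaign, cut at about 8.5% in these data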;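 further: 0% = DMSO-only wells as the low control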
# PLC-gamma1 inh: inhibitors of human phospholipase C gamma1. P19174. purified PLC-gamma1, fluorogenic substrate, fluorescence. inhibition, % at 12.2 µM. 370,000 compounds, 0.84% hits; in the data active means inhibition above about 9.5%
# Rce1 inh: blocks yeast Ras-converting enzyme; Q03530; yeast membranes, quenched prenylated peptide cleavage fluorescence; calls only; 290,000 compounds, 0.27% hits; AID 2563;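 active means fall in fluorescence gain of 50% or more versus controls, with final raw signal at or below 3038400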;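 further: plate controls were neutral control wells for no effect and wells lacking membranes for full effect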
# PLCgamma1 ctr: PLC-gamma1 inhibition, counter-screen for PLC-beta3 hits | AID 743258 | shares compounds with PLC-gamma1 inh | purified PLC-gamma1, fluorogenic substrate, fluorescence | inhibition, % at 12.3 µM | 3,300 compounds, 3.1% hits; in the data active means inhibition above about 9.5%
# PLCb3 confirm: confirmation of human PLC-beta3 inhibitors. shares compounds with PLC-gamma1 inh. purified PLC-beta3, fluorogenic substrate fluorescence. inhibition, % at 12.3 µM. 3,300 compounds, 1% hits. AID 743261
# * marks the source's active call; other numbers are inactive results; i = inactive; / = no result shown. A selection: hits, their analogues and other compounds. The true share with any hit is near 2.1%. Unless noted, no stated cut-off is given here; in the data, active means inhibition above about 11%; inactive means the rest.
SMILES,PLCb3 inh,ADAM10 inh,ADAM17 inh,PLC-gamma1 inh,Rce1 inh,PLCgamma1 ctr,PLCb3 confirm
CC/C(C)=N/Nc1nc2c(c(=O)[nH]c(=O)n2C)n1CCc1ccccc1,-178,-84,-31,-147,i,/,/
O=C(NC(C(=O)c1ccccc1)n1cnccc1=O)c1ccccc1 (stereo unspecified),3,2,1,11*,i,-2,3
O=C(CC1CCCC1)N[C@H](C(=O)N1CCC[C@H]1C(=O)NC1CCCC1)c1ccccc1,1,-1,0,2,/,/,/
O=C(Nc1cccc(C(F)(F)F)c1)c1csc([C@H]2C[C@H](O)[C@@H](CO)O2)n1,0,-2,-8,0,/,/,/
COCCN1C[C@@H](CO)O[C@@H](n2cnc3c(NCCO)ncnc32)C1,-1,-10,-6,0,/,/,/
COC(=O)[C@]1(CNC(=O)C(C)(C)C)CC(=O)N(Cc2ccc(Cl)cc2)[C@@H]1c1ccc(OC)cc1,5,8,3,3,/,/,/
O=C(CSc1nnc(-c2ccc(Br)cc2)n1C1CCCCC1)N1CCCC1,6,12,7,16*,i,-4,-2
CCc1c(-c2ccccc2F)ncn1Cc1cccc(-c2ccccc2)c1,-3,9,8,-3,/,/,/
CC1CCCN(C(=O)c2ccc(NS(=O)(=O)c3cccc([N+](=O)[O-])c3)cc2)C1 (stereo unspecified),-3,1,0,16*,i,-7,-2
Cc1ccc(/C=C2\SC(N3CCN(C(c4ccccc4)c4ccccc4)CC3)=NC2=O)o1,-9,-3,-2,-11,i,/,/
O=C(CC1CCCC1)Nc1cc(S(=O)(=O)N2CCOCC2)ccc1O,0,-10,0,-1,/,/,/
O=C(NCC(=O)N(c1ccccc1)C(C(=O)NC1CCCC1)c1cccnc1)c1ccco1 (stereo unspecified),8,10,7,10*,i,-6,-7
CN1CCCC(CC2Oc3ccccc3Sc3ccccc32)C1 (stereo unspecified),3,-5,1,-1,i,/,/
O=C(CCNc1n[nH]c(=O)[nH]c1=O)N1CCOCC1,0,8,-3,14*,i,-7,-2
COc1ccc(C(=O)NC(C(=O)NCC2CCCO2)C(C)C)cc1 (stereo unspecified),5,9,2,10*,i,-3,-3
NC(=O)C1(c2ccccc2)OC1c1ccccc1 (stereo unspecified),-15,-3,-2,0,i,/,/
Cc1ccccc1C(=O)NNC(=O)C(=O)N1CCCCC1,3,-5,4,10*,i,-6,-3
Cc1cc2ccccn2c1C(=O)c1ccc([N+](=O)[O-])o1,7,5,0,2,i,/,/
Cc1ccc2c(CSc3nncn3C)cc(=O)oc2c1C,5,-2,2,11*,i,-9,-1
COc1ccccc1NC(=O)Nc1ccc2c(c1)OCCO2,12*,7,6,2,i,-1,1
COc1ccc2nc(NC(=O)C3CCN(S(=O)(=O)c4cnc[nH]4)CC3)sc2c1,-3,-6,-5,-1,i,/,/
COc1ccc(C(c2c(C)[nH]n(-c3ccccc3)c2=O)c2c(C)[nH]n(-c3ccccc3)c2=O)cc1OC,8,2,2,25*,i,1,0
CCCS(=O)(=O)NC(=O)C1(C)CCN(C(=O)c2cc(C)nn2C(C)(C)C)C1 (stereo unspecified),0,2,5,9.8*,/,-2,0
COc1ccc(/C=N/NC2=NCCCCC2)cc1,1,5,-2,10*,i,-2,1
CCc1nc2c(OCCn3cccc3)cccn2c1N(C)C(=O)c1ccccc1F,-5,-11,-5,-3,/,/,/
SMILES,PLCb3 inh,ADAM10 inh,ADAM17 inh,PLC-gamma1 inh,Rce1 inh,PLCgamma1 ctr,PLCb3 confirm
COc1ccc(NC(=O)CN(C)C2CCCCC2)c([N+](=O)[O-])c1,-1,-14,-5,12*,i,2,3
Cc1ccc(NC(=O)CSc2nnc(-c3ccc(S(=O)(=O)N4CCCC4)cc3)o2)cc1C,3,-7,2,12*,/,-5,-4
CS(=O)(=O)N1CCCC(C(=O)Nc2ccc3c(c2)OCCO3)C1 (stereo unspecified),4,-7,-1,-1,i,/,/
COCCn1c(C)cc(C(=O)COC(=O)c2ccc(Br)o2)c1C,1,7,4,10*,/,-8,-2
CCOc1ccc(-c2cc(C(=O)NC3CCCCC3)[nH]n2)c(C)c1,12*,0,0,0,/,-19,-1
O=C(NCCN1CCCC1)C(c1ccccc1)c1ccccc1,-3,3,4,1,i,/,/
O=P(Cc1cc[n+]([O-])cc1)(c1ccccc1)c1ccccc1,11*,6,2,7,i,-3,1
N#CCCSCc1ccc(OCC(=O)O)cc1,10,10,2,9.9*,i,-3,0
CCOC(=O)c1c(C)[nH]c(C(=O)CN2C(=O)NC3(CCCC3)C2=O)c1C,8,15,0,13*,i,-2,2
COC(=O)C1=C(C)N(C)C(=NCc2cc(OC)c(OC)c(OC)c2)NC1c1ccc(C(F)(F)F)cc1 (stereo unspecified),-1,-5,-3,-5,/,/,/
CCNC(=O)N1CCC(c2nc3ccccc3s2)CC1,-7,-11,0,2,i,/,/
O=Cc1cc(N=Nc2ccc(S(=O)(=O)O)cc2)ccc1O,-8,-6,-1,14*,i,16*,0
COc1ccc(CN2C(=O)C(CC(=O)NC3CCCCC3)CC(C(=O)N(C)C)=C2C)cc1 (stereo unspecified),0,-10,-7,0,/,/,/
O=C(CN(c1ccccc1)S(=O)(=O)c1ccc(F)cc1)NCc1cccs1,-3,-6,-4,-4,/,/,/
O=C(NCc1ccccc1)C(c1ccc(C(F)(F)F)cc1)N1CCN(CCN2CCOCC2)CC1 (stereo unspecified),4,-2,0,3,/,/,/
CCC(C)(c1nnnn1-c1c(C)cccc1C)N(N=O)c1ccccc1Cl (stereo unspecified),8,1,5,11*,/,7,-1
N#CC1=C(N)NC(SCc2ccc(Cl)cc2)=C(C#N)C12CCCCC2,-2,19,7,2,i,/,/
CN(C)S(=O)(=O)c1ccc(NC(=O)Cc2ccc(S(=O)(=O)N3CCOCC3)s2)cc1,-5,10,1,-3,i,/,/
Cc1ccc(CS(=O)Cc2ccc(C(=O)N3CCN(c4ccc(F)cc4)CC3)o2)cc1 (stereo unspecified),-9,11,5,12*,i,-9,-9
CC(=O)c1ccc(NS(=O)(=O)c2ccc([N+](=O)[O-])cc2)cc1,17*,7,7,7,/,0,0
CCCOc1ccc(/C=N\NC(=O)CCc2n[nH]c(=O)[nH]c2=O)cc1OC,13*,8,2,11*,i,-8,-1
O=C(OCC#CCSc1nnc(-c2cccc3ccccc23)o1)c1ccc(F)cc1F,-3,-3,-1,1,/,/,/
CCN(CC(=O)Nc1cc(Cl)cc(Cl)c1)CC(=O)NC1CCS(=O)(=O)C1 (stereo unspecified),0,-16,-6,1,/,/,/
